Compound activity as filed in PubChem BioAssay.
PINK1 modulator: changes PINK1 expression | PINK1 immunofluorescence, high-content cytometry, 24 h | Potency, µM (highest dose often 76.6 µM), without a hit: at the top dose activation (PINK1 increase), hits mostly activators | 410,000 compounds, 0.2% hits | AID 624263; active = well fitted activation curve with a large enough effect; inconclusive = small, poorly fitted or top-dose-only effect; cell line not stated here; note: % of control where 0% means no effect; nearly all actives have a fitted effect of over 65% in size
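A stable cell line was treated with compounds at 5 concentrations for 24 hours, with CCCP as control. PINK1 levels and mitochondrial localization were measured by immunofluorescence with mitochondrial, cell and nuclear markers after fixation, read by laser-scanning cytometry.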
Vif-APOBEC3G blk: blocks the Vif interaction with human APOBEC3G; 410,000 compounds, 0.076% hits; AID 602310; Q9HC16; Potency, µM (titrated, usually from 46.1 µM), for inactives: at the highest dose activity, negative = active, actives largely listed as inhibitors; HeLa A3G-eYFP + Vif (tagged APOBEC3G with the HIV-1 protein that degrades it), YFP fluorescence, overnight; note: % is set by controls: 0 for no effect and ±100 for the full control effect; nearly all actives have a fitted effect of over 60% in size
Target sequence (Q9HC16 whole entry, looked up): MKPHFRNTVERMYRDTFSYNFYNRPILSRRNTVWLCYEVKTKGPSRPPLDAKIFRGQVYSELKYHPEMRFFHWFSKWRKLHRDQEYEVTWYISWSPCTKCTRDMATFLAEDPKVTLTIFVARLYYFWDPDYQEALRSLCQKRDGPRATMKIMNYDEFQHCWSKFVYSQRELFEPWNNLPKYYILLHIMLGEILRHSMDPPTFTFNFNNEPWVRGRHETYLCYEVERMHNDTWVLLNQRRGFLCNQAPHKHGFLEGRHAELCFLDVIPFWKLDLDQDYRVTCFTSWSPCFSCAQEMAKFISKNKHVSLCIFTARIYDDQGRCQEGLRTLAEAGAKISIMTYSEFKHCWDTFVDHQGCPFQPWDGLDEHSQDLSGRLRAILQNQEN
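HeLa cells stably expressing Vif and C-terminally eYFP-tagged A3G, seeded overnight at 37 deg C, then exposed to compound by pintool overnight at 37 deg C. Rise in yellow fluorescence (Ex 488/Em 500-530, Acumen) marks blocked Vif-driven A3G degradation.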
Vif-APOBEC3F blk: blocks the Vif interaction with APOBEC3F; HeLa A3F-eYFP + Vif (tagged APOBEC3F with the HIV-1 protein that degrades it), YFP fluorescence increase; Potency, µM (highest dose often 46.1 µM), without a hit: top-dose activity, negative = active; 390,000 compounds, 0.2% hits; AID 602313; note: % of control where 0% means no effect; nearly all actives have a fitted effect of over 65% in size
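Fluorescence increase (Ex 488/Em 500-530) after overnight compound treatment at 37 deg C flags inhibition of Vif-driven A3F-eYFP loss in stable HeLa A3F-eYFP/Vif cells seeded overnight beforehand.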
Epigenetic reg: regulators of epigenetic silencing causing reporter derepression in mouse cells; murine LDR cells, GFP reporter derepression, 30 h; AID 1865; 280,000 compounds, 0.2% hits; Potency, µM (series often up to 53.9 µM), without a hit: at the highest dose GFP activation, usual class: activators; note: % of control where 0% means no effect; nearly all actives have a fitted effect of over 60% in size
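GFP-positive cell count by laser-scanning cytometry (objects 20–120 um) after 30 h, 37 C compound exposure of murine LDR cells; reporter is CMV-GFP integrated at a silenced locus, inducible by HDAC or DNMT inhibitors.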
* marks the source's active call; other numbers are inactive results; [ ] = remark or other dose. An excerpt weighted towards active compounds, which were near 0.51% of everything screened. Unless noted, calls come from the whole dose curve; as a rule, active = well fitted curve in the direction sought with a large enough effect; inconclusive = small, poorly fitted or top-dose-only effect, or another doubt; inactive = no such curve, though single readings can be large; an effect the other way counts as inactive or inconclusive. Potency is the fitted concentration of half-maximal effect.

`CCN1C(=NCCCOC(C)C)N[C@@H](CCc2ccccc2)[C@H](C(=O)NCCCOC(C)C)[C@H]1C` gave PINK1 modulator 22µM*, Vif-APOBEC3G blk 5% and Vif-APOBEC3F blk -7%.
O=C1C2=C(Nc3ccccc3SC2c2ccccc2C(F)(F)F)c2ccccc21 (stereo not drawn) was read as PINK1 modulator 13µM*, Vif-APOBEC3G blk -12%, Vif-APOBEC3F blk -15% and Epigenetic reg 0%.
`Cc1cc(C)cc(Nc2nc3ccccc3c(=O)[nH]2)c1` gave PINK1 modulator -4%, Vif-APOBEC3G blk 10%, Vif-APOBEC3F blk inconclusive and Epigenetic reg 2%.
`CCOC(=O)C1CCN(S(=O)(=O)c2ccc(C(C)=O)cc2)CC1` gave PINK1 modulator 11µM*, Vif-APOBEC3G blk -2%, Vif-APOBEC3F blk -25% and Epigenetic reg -1%.
`CCN(CC)c1ccc(/C=C/c2ccnc3ccccc23)cc1` gave PINK1 modulator 10% and Vif-APOBEC3G blk 11µM*.
Screening CC(NC(=S)NCCc1ccccc1)C(c1cccs1)N1CCN(Cc2ccccc2)CC1 (stereo not drawn) returned PINK1 modulator 16µM*, Vif-APOBEC3G blk 0%, Vif-APOBEC3F blk 4% and Epigenetic reg 1%.
`Cc1ccc(/C=C/C(=O)Nc2ccc([N+](=O)[O-])cc2)o1` gave PINK1 modulator inconclusive, Vif-APOBEC3G blk 3%, Vif-APOBEC3F blk -7% and Epigenetic reg 1%.
For COc1ccc2c(C)cc(SCC(=O)NC3CCCCC3)nc2c1 the results were PINK1 modulator 13%, Vif-APOBEC3G blk -3% and Vif-APOBEC3F blk inconclusive.
`CO/N=C/C(c1ncc(C(F)(F)F)cc1Cl)S(=O)(=O)c1ccccc1` (stereo not drawn) gave PINK1 modulator 2%, Vif-APOBEC3G blk 0% and Vif-APOBEC3F blk -5%.
CCN(Cc1ccccc1)C(=O)c1sc2nc3n(c(=O)c2c1C)CCCC3 was read as PINK1 modulator 1%, Vif-APOBEC3G blk -7%, Vif-APOBEC3F blk 6% and Epigenetic reg 1%.
O=C(COC(=O)CCS(=O)(=O)c1ccccc1)NNC(=O)c1ccc([N+](=O)[O-])cc1 was read as PINK1 modulator 2%, Vif-APOBEC3G blk 2% and Vif-APOBEC3F blk -1%.
CCOc1cc(C(=O)Nc2cnccn2)cc(OCC)c1OCC was read as PINK1 modulator 14µM*, Vif-APOBEC3G blk inconclusive, Vif-APOBEC3F blk -8% and Epigenetic reg 1%.
CCNC(=O)C1CCCN(c2nnc(C)c3c(C)n(-c4ccc(C)cc4)nc23)C1 (stereo not drawn) was read as PINK1 modulator 1%, Vif-APOBEC3G blk -3%, Vif-APOBEC3F blk 7% and Epigenetic reg 1%.
`O=C(O)CCCNc1cc(N2CCC3(CC2)OCCO3)c2noc3c2c1C(=O)c1ccccc1-3` gave Epigenetic reg 0%.
For CC1Sc2ccc(C(=O)NCc3ccccn3)cc2NC1=O (stereo not drawn) the results were PINK1 modulator -1%, Vif-APOBEC3G blk 2% and Vif-APOBEC3F blk 13µM*.
Cc1ccc(N2C(=O)CS/C2=C(\C(Cl)=C(Cl)Cl)[N+](=O)[O-])cc1 was read as PINK1 modulator -5%[38.3 µM], Vif-APOBEC3G blk inconclusive, Vif-APOBEC3F blk 25µM* and Epigenetic reg inconclusive.
`CCc1ccccc1OCC(=O)Nc1ccc(N2CCCC2)cc1C` gave PINK1 modulator 28µM*, Vif-APOBEC3G blk inconclusive and Vif-APOBEC3F blk inconclusive.
Screening O=C(Nc1cc(F)cc(F)c1)c1ccc(NCCc2ccccc2)c([N+](=O)[O-])c1 returned PINK1 modulator inconclusive, Vif-APOBEC3G blk -17%, Vif-APOBEC3F blk inconclusive and Epigenetic reg -1%.
Cc1ccc(S(=O)(=O)CCSc2nc(C)cc(C(F)(F)F)c2C#N)cc1 was read as PINK1 modulator 1%, Vif-APOBEC3G blk 11µM*, Vif-APOBEC3F blk inconclusive and Epigenetic reg inconclusive.
Screening CN(C)c1ccc(/C=C/c2ccnc3ccc(Cl)cc23)cc1 returned PINK1 modulator 2% and Vif-APOBEC3G blk -16%.
C=CCn1c(=O)/c(=C/c2cc(OC)c(OC)c(OC)c2)s/c1=C(/C#N)c1nc2ccccc2n1C was read as PINK1 modulator 2%, Vif-APOBEC3G blk -8%, Vif-APOBEC3F blk 22µM* and Epigenetic reg inconclusive.
`CCOc1ccc(NC(=O)CSc2nc(-c3cccs3)cc(C(F)(F)F)c2C#N)cc1` gave PINK1 modulator -1%, Vif-APOBEC3G blk 0%, Vif-APOBEC3F blk 0% and Epigenetic reg 1%.
For COc1ccc(C)cc1Nc1n[n+](-c2ccccc2)c(-c2ccc(NC(C)=O)cc2)s1 the results were PINK1 modulator 0%, Vif-APOBEC3G blk 1% and Vif-APOBEC3F blk -7%.
COc1ccc(NC(=O)CN(C)C(=O)c2cc(S(=O)(=O)N3CCCCCC3)ccc2OC)cc1 was read as PINK1 modulator 1%, Vif-APOBEC3G blk 0% and Vif-APOBEC3F blk -12%.
Screening CCCCCCCCn1c2c(c(=N)c3ccccc31)CCC2 returned PINK1 modulator 13µM*, Vif-APOBEC3G blk 0%, Vif-APOBEC3F blk 4% and Epigenetic reg 0%.
N#C/C(=C\N1CCN(Cc2ccc3c(c2)OCO3)CC1)c1nc2ccccc2s1 was read as PINK1 modulator inconclusive, Vif-APOBEC3G blk inconclusive, Vif-APOBEC3F blk 28µM* and Epigenetic reg inconclusive.
COc1ccc2cc(/C=N/NC(=O)c3ccc(CN(c4ccc(C)c(C)c4)S(C)(=O)=O)cc3)c(Cl)nc2c1 was read as PINK1 modulator 5%, Vif-APOBEC3G blk -8%, Vif-APOBEC3F blk 9% and Epigenetic reg 22µM*.
`O=C(NCc1ccccc1Cl)c1cccc2c1C(=O)c1ccc(-c3ccc(OC(F)(F)F)cc3)cc1S2(=O)=O` gave PINK1 modulator inconclusive, Vif-APOBEC3G blk -9% and Vif-APOBEC3F blk 13µM*.
For CCOc1cc(N(CC)CC)ccc1/C=C(/C#N)c1nc2ccccc2[nH]1 the results were PINK1 modulator 8%, Vif-APOBEC3G blk inconclusive, Vif-APOBEC3F blk 3.5µM* and Epigenetic reg 7.9µM*.
`CC(=O)Oc1ccccc1/C=C/c1nc2ccccc2c(=O)o1` gave PINK1 modulator -1%, Vif-APOBEC3G blk 0% and Vif-APOBEC3F blk 3%.
Screening CCOC(=O)N1CCN(/C=C(\C#N)c2nc3ccccc3s2)CC1 returned PINK1 modulator 4%[38.3 µM], Vif-APOBEC3G blk 22µM*, Vif-APOBEC3F blk 25µM* and Epigenetic reg 8%.
O=C(NCc1ccccc1)c1cccc2c1C(=O)c1ccc(/C=C/c3ccccc3)cc1S2(=O)=O was read as PINK1 modulator 8%, Vif-APOBEC3G blk -30% and Vif-APOBEC3F blk 10µM*.
`O=C(CCCc1ccccc1)NCc1ccc(Cl)cc1` gave PINK1 modulator 0%, Vif-APOBEC3G blk 3% and Vif-APOBEC3F blk 9%.
For COC(=O)CCc1nc2ccccc2[nH]c1=O the results were PINK1 modulator 4%[38.3 µM], Vif-APOBEC3G blk -9%, Vif-APOBEC3F blk -10% and Epigenetic reg -1%.
